Assay results reported in PubChem BioAssay (NCATS).
“And” between values parts separate entries of the source, which are not always exact repeats. Equal entries are not always repeated. Inconclusive results are not listed. Where a call stands in place of a potency, no number is given. The source made the active and inactive calls. Calls come from the whole dose curve; as a rule, active = well fitted curve in the direction sought with a large enough effect; inconclusive = small, poorly fitted or top-dose-only effect, or another doubt; inactive = no such curve, though single readings can be large; an effect the other way counts as inactive or inconclusive.

System: not listed separately
Test: Inducers of the Endoplasmic Reticulum Stress Response (ERSR) in human glioma: Validation (AID 504836)
Conditions: human glioma cells, ER stress response reporter; series mostly up to 38.3 µM
Method in brief: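 ERSR induction read as luciferase luminescence (Bright-Glo, 10 min at room temperature) in stably transfected human U87-MG glioma cells exposed to compounds for 16 h, using GRP78 as sensor.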
In the case of C[C@@H](N)C1CCC(C(=O)Nc2ccncc2)CC1 (stereo partly specified), the Potency is reported as “inactive”. In the case of CC(C)(C)NCC(O)c1ccc(O)c(CO)c1 (stereo unspecified), the Potency is reported as “inactive”. In the case of Clc1ccc(C(c2ccc(Cl)cc2)n2cc[n+](CC(OCc3ccc(Cl)cc3Cl)c3ccc(Cl)cc3Cl)c2)cc1 (stereo unspecified), the Potency is reported as “inactive”. With Cc1cccc(-c2[nH]c(C(C)(C)C)nc2-c2ccc3nccnc3c2)n1 the Potency was “inactive”. For CC(C)c1ccc2c(c1)c(SC(C)(C)C)c(CC(C)(C)C(=O)O)n2Cc1ccc(Cl)cc1, the Potency was “inactive”. In the case of C[C@]12C[C@H](O)[C@H]3[C@@H](CCC4=CC(=O)CC[C@@]43C)[C@@H]1CC[C@@H]2C(=O)CO, the Potency is reported as “inactive”. With CCn1cc(C(=O)O)c(=O)c2cc3c(cc21)OCO3 the Potency was “inactive”. For NCCCC(N)(C(=O)O)C(F)F (stereo unspecified), the Potency was “inactive”. With CC1=C(/C=C/C(C)=C/C=C/C(C)=C/C(=O)O)C(C)(C)CCC1 the Potency was “inactive”. For CCc1c(C)[nH]c2c1C(=O)C(CN1CCOCC1)CC2 (stereo unspecified), the Potency was “inactive”. For Cc1cccc(C#Cc2ccccc2)n1, the Potency was “inactive”. In the case of CC(C)(Sc1ccc(CCN(CCCCC2CCCCC2)C(=O)NC2CCCCC2)cc1)C(=O)O, the Potency is reported as “inactive”. For C[N+]1(C)C2CC(OC(=O)[C@H](CO)c3ccccc3)CC1C1OC12 (stereo partly specified), the Potency was “inactive”. For CC(C)C[C@H](NC(=O)[C@@H](O)[C@H](N)Cc1ccccc1)C(=O)O, the Potency was “inactive”. For CCOC(=O)C(C)Oc1cccc2c(=O)n(CC(=O)Nc3ccc4c(c3)OCCO4)ccc12 (stereo unspecified), the Potency was “inactive”. In the case of CC(=O)Oc1ccccc1C(=O)O, the Potency is reported as “inactive”. In the case of CC(C[N+](C)(C)C)OC(N)=O (stereo unspecified), the Potency is reported as “inactive”. For CS(=O)(=O)Nc1ccc([N+](=O)[O-])cc1Oc1ccccc1, the Potency was “inactive”. For NCCS, the Potency was “inactive”. In the case of COc1cc2nc(N3CCCN(C)CC3)nc(NC3CCN(Cc4ccccc4)CC3)c2cc1OC, the Potency is reported as “inactive”. With CCN(CC)CCn1c(=O)c(Cc2ccc(OC)cc2)nc2ccccc21 the Potency was “inactive”.

Target: Ubiquitin carboxyl-terminal hydrolase 1 (Homo sapiens) (UniProt O94782)
Sequence (O94782 whole entry, looked up): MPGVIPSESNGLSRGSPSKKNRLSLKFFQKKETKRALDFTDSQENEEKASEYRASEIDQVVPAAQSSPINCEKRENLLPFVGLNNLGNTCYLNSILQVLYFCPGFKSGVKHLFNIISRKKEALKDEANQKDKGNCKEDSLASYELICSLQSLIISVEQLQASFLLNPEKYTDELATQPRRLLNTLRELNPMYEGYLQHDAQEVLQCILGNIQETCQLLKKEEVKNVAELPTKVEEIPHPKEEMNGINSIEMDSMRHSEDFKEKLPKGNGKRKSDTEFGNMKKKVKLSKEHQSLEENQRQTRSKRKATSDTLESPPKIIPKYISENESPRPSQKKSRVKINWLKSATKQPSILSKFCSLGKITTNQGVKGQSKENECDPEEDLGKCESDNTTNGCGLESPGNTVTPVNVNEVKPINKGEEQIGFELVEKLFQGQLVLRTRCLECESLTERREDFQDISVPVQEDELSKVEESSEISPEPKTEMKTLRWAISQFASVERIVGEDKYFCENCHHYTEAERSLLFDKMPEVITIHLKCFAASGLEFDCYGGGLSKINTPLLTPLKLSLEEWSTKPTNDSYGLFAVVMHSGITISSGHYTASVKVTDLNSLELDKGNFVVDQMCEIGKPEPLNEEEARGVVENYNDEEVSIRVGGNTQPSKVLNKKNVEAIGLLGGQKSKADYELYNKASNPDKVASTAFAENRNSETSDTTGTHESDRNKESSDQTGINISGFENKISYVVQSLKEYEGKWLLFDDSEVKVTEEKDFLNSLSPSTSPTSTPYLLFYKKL
Test: Inhibitors of USP1/UAF1: Pilot qHTS (AID 504865); note: nearly all actives have a fitted effect of over 35% in size; note: potency is the fitted concentration of half-maximal effect
Conditions: purified USP1/UAF1, Ub-rhodamine cleavage fluorescence; series mostly up to 114 µM
Method in brief: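 Deubiquitinase activity followed as kinetic rhodamine fluorescence release from 150 nM Ub-Rho. 1 nM USP1/UAF1 with compound, after 15 min room-temperature preincubation, in HEPES pH 7.8 buffer containing TCEP, EDTA, BSA and Tween-20.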
In the case of CC(=O)OCC1=C(C(=O)O)N2C(=O)[C@@H](N)[C@@H]2SC1, the Potency is reported as “inactive”. With C[C@]12CCC(=O)C(O)=C1CC[C@@H]1[C@H]3CCC(=O)[C@@]3(C)CC[C@@H]12 the Potency was “inactive”. In the case of CCCCCCCCCC(CC)c1ccc(S(=O)(=O)O)cc1 (stereo unspecified), the Potency is reported as 79.4 µM (active). For COC(=O)c1cncn1C(C)c1ccccc1 (stereo unspecified), the Potency was “inactive”. With NC1=NC(=O)N2CC12 (stereo unspecified) the Potency was “inactive”. For C#CC1(O)CCC2C3CCC4=CC(=O)CCC4(C)C3CCC21C (stereo unspecified), the Potency was 50.1 µM (active). For O=C(O)CCCOc1ccc(Cl)cc1Cl, the Potency was “inactive”. For CCCCCCCCCCCCCCCC[N+](C)(C)C, the Potency was 22.4 µM (active) and 31.6 µM (active). For CCC(=O)OC1CCC2C3CCC4=CC(=O)CC[C@@]4(C)C3CC[C@]12C (stereo partly specified), the Potency was “inactive”. For O=C1C(I)=CC(=C(c2cc(I)c(O)c(I)c2)c2ccccc2C(=O)O)C=C1I, the Potency was 25.1 µM (active).
